# Assay outcomes: PubChem, several laboratories
# Sampled rows, rich in hits. Any-hit rate of the full collection: about 2.2%.
# NPR2 activator: GC-B (human) receptor activation | HEK293-GC-B cells, CNP EC30, cGMP TR-FRET; 0% at EC30 CNP, 100% saturating CNP | activation, % at 10 µM | hit rate 0.11% among 370,000 | AID 1920062;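 active = activation at 10 µM reaching about 35% in either raw or pattern-adjusted values, limit read from the data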
# KLK7 zymogen act: proKLK7 (human) activation, primary screen; purified proKLK7, EDANS-DABCYL substrate fluorescence; 100% is mature enzyme control, 0% vehicle; P49862; activation, % at 7 µM; hit rate 0.9% among 370,000;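 active = activation above the mean of all tested compounds plus 3 SD, computed per campaign excluding outliers beyond control limits, cut at about 13% in these data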
# GC-A act: GC-A (human) enzyme activation | HEK293 GC-A cells, cGMP TR-FRET, EC30 ANP; 0% at EC30 ANP, 100% saturating ANP | activation, % at 10 µM | hit rate 0.14% among 370,000 | AID 1671463; in the data active = activation above about 40%
# ADAM17 inh: inhibits human ADAM17 | P78536 | recombinant ADAM17, EDANS/DABCYL FRET peptide cleavage | inhibition, % at 6.95 µM | hit rate 0.83% among 370,000 | AID 720648;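 active = inhibition above the mean of compounds lying between control limits plus 3 SD, set per campaign, cut at about 8.5% in these data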;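 also: 0% = DMSO-only wells as the low control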
# ADAM10 inh: inhibits human ADAM10. inhibition, % at 7 µM. O14672. recombinant ADAM10, EDANS/DABCYL FRET peptide cleavage, 3 h. hit rate 0.62% among 370,000;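 active = inhibition above a per-campaign cutoff equal to the mean of compounds falling between control-based bounds plus 3 SD, cut at about 20% in these data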;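 also: 0% = DMSO wells while the 100% control is not disclosed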
# * marks the source's active call; other numbers are inactive results; i = inactive; . = no result shown; ! = not active in a repeat.
SMILES,NPR2 activator,KLK7 zymogen act,GC-A act,ADAM17 inh,ADAM10 inh
Cc1c(NC(=O)C2CCCN(S(=O)(=O)c3cccc4ccccc34)C2)c(=O)n(-c2ccccc2)n1C (configuration not stated),-6,0,3,1,1
O=C(Nc1cc(Sc2ccccn2)cc([N+](=O)[O-])c1)c1ccc(Cl)cc1,4,0,0,1,-4
COc1ccc(Cl)c2c1[nH]c1nc(SCc3cccnc3)nnc12,43*,0,32,-3,-5
CC(Sc1ccc2ccccc2n1)C(=O)O (configuration not stated),29,0,48*!,0,-5
O=C(Nc1ccc(F)c(F)c1)c1cc(S(=O)(=O)N2CCN(c3ccccn3)CC2)ccc1F,-2,0,0,9.6*,10
COc1ccccc1-n1c(SCC(=O)Nc2cc(C)on2)nc2c([nH]c3ccccc32)c1=O,0,1,71*,-1,-5
COc1ccc(-n2c(SCC(=O)Nc3cc(C)on3)nc3ccc(O)cc3c2=O)cc1OC,-2,-3,58*,-6,-17
C[C@]12c3[nH]c4cc(-c5ccco5)ccc4c3CCN1C(=O)[C@@H](CC(=O)NCCc1ccccn1)C[C@@H]2C(=O)N1CCCCC1,-1,178*,-11,-159,i
CCOC(=O)[C@@H]1[C@H]2COc3ccc(Br)cc3[C@@H]2N2C(=O)N(c3ccc(Br)cc3)C(=O)[C@@]12C,4,0,-5,0,8
COC(=O)c1cc(-c2ccccc2)n(CCN)c1C,0,0,3,-7,1
O=C(c1ccc(Cl)c(Cl)c1)N1CCN(c2ccccn2)CC1,0,1,1,-1,8
CCOc1cc(/C=N\NC(=O)c2ccc(C)nc2)cc([N+](=O)[O-])c1O,-10,0,-16,4,10
CN(C)CC1CCC/C(=C\c2ccc(OC(=O)c3ccc(Cl)cc3)cc2)C1=O (configuration not stated),4,1,40*,-6,-15
Cc1oc2c(c(C)cc3oc(=O)c(CC(=O)N[C@@H](CC(C)C)C(=O)O)c(C)c32)c1C,1,5,-5,-147,-290
COC(=O)c1ccc2nc(-c3ccc(C)cc3)c(Cc3cccc(F)c3)n2c1,46*,-2,32,-16,-73
O=C(CN1CCN(S(=O)(=O)c2ccc(Br)cc2)CC1)Nc1ccc(F)cc1,-2,0,3,0,-4
COC(=O)CSc1nnc(-c2n[nH]c3c2CCC3)n1N,-3,0,6,-2,-5
COc1cc(OCc2ccccc2)c(CC(=O)O)c([N+](=O)[O-])c1,-7,0,-1,0,6
CCCCn1c(N)c(N(CC)C(=O)c2ccc(N3CCCC3=O)cc2)c(=O)[nH]c1=O,4,1,-1,-4,-4
N#CCCN1CCN(C(=S)c2ccc(-c3cccc(Cl)c3)o2)CC1,73*,-1,21,3,5
Cc1cc(Br)c2nc3c(c(C(=O)O)c2c1)CCCCC3,18,0,64*,-5,-6
N#Cc1cccc(Cn2ccc3ccc(-c4ccc5ccn(Cc6cccc(C#N)c6)c5c4)cc32)c1,2,-2,-4,-4,-19
CCCCNC(=O)C[C@H]1C[C@@]2(C(=O)OC)C(=C[C@H](C(C)C)O[C@@H]2C2CC2)N(Cc2cccc3ccccc23)C1=O,-5,0,-9,7,11
CCCOc1ccc(C(=O)N2CCC(Oc3cccnc3)CC2)cc1,-3,0,-2,-3,1
S=C(c1ccc(-c2cccc(Cl)c2)o1)N1CCOCC1,35*,0,29,4,5
SMILES,NPR2 activator,KLK7 zymogen act,GC-A act,ADAM17 inh,ADAM10 inh
COc1cc(C2C(C#N)=C(N)OC3=C2C(=O)CCC3)c([N+](=O)[O-])cc1OC (configuration not stated),-11,25*,-6,-35,-150
CC(=O)c1c(C)n(-c2cccc(Cl)c2)c2ccc(O)cc12,11,1,66*,5,2
C=CCN(C)C(C#Cc1ccccc1)c1ccccc1C(F)(F)F (configuration not stated),-12,.,-5,-3,0
CC(C)c1ccc(Nc2nnc(SC3CCOC3=O)s2)cc1 (configuration not stated),14,1,65*,2,0
O=C1ON=C(c2ccccc2)/C1=C\c1ccco1,42*,0,27,-5,0
CCC(C#Cc1ccccc1)N(C)C(N)=NC(=O)/C=C/c1ccccc1 (configuration not stated),-12,.,-18,0,0
Cc1c(C(N)=O)sc2nc(-c3ccccc3)cn12,74*,-1,4,-2,5
Cc1c(N=C2N=C(NC(=O)c3ccc(F)cc3)c3ccccc32)c(=O)n(-c2ccccc2)n1C,-4,0,58*,-3,2
COc1ccc(OCCSc2ncccn2)cc1,4,0,13,-2,4
CCC(Oc1ccccc1)C(=O)NC1C(=O)N2C1SC(C)(C)C2C(=O)O (configuration not stated),3,0,1,0,-4
CCOC(=O)c1c[nH]n(-c2ccccc2)c1=O,2,0,0,-1,5
Cc1ccc(C)c(N2CCN(S(=O)(=O)c3ccc4c(c3)C(C)(C)C(=O)N4C)CC2)c1,3,0,1,7,-9
O=[N+]([O-])c1c(Nc2ccccc2)ccc2nonc12,4,0,-2,-1,5
CCOc1cc(/C=C2\C(=O)ON=C2C)ccc1OCc1ccccc1,46*,1,38,1,-8
CC(=O)Nc1cccc(Oc2ncnc3scc(-c4ccccc4)c23)c1,46*,0,39,2,4
CCCOc1ccc(F)cc1-c1cc(C(=O)Nc2ccc(OC)cc2C)[nH]n1,62*,0,58*,-4,1
Cn1c(N)c(C(=O)COC(=O)c2cc(S(=O)(=O)N3CCOCC3)ccc2F)c(=O)n(C)c1=O,37*,0,26,-6,-12
O=C(O)CCc1ccc(-c2ccc(Br)cc2)o1,3,0,44*,-3,-1
Brc1ccc(-c2cn3nc4c(nc3n2)CCCC4)cc1,2,-2,0,-37,-119
COCCn1c(SCC(=O)N2CCC(C)CC2)nc2c(c1=O)SCC2,-1,1,-3,0,-12
Cc1ccc(Oc2coc3cc(OC(=O)c4cccs4)ccc3c2=O)cc1,0,45*,-5,-56,-209
O=C(OCC(=O)N1CCCc2ccccc21)c1ccccc1NCCO,1,6,-4,i,i
